Reference: PubChem BioAssay (EPA / NIEHS)
Several values for one entry are separate records, joined by “and”; a condition that tells them apart may be missing. Equal entries are not always repeated. Inconclusive results are not listed. Some compounds were tested as several samples or in several runs, with calls that do not always agree. Activity calls are given as the source filed them. The calls were made as follows, unless noted: active = hit-call score of the fitted dose curve at least 0.9, where 1 is the maximum; inactive = score below 0.9.

Columns and labels:
[1] = read-out: Transforming Growth Factor (TGFA), TGFA (gene 7039); experiment: LTEA_HepaRG_TGFA: Life Technologies and Expression Analysis (LTEA) Assay for Transforming Growth Factor (TGFA) using HepaRG (AID 2283532); settings: mRNA level, 48 h; actives raise or lower the signal
Method in brief: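 Gene expression of TGFA was quantified by qRT-PCR after human HepaRG cells were treated for 48 h with test chemicals (eight concentrations, highest 100 uM, 0.5% DMSO). Activity in either direction was fitted relative to DMSO.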

[2] = read-out: Transforming Growth Factor (TGFB1), TGFB1 (gene 7040); experiment: LTEA_HepaRG_TGFB1: Life Technologies and Expression Analysis (LTEA) Assay for Transforming Growth Factor (TGFB1) Transporter using HepaRG (AID 2283533); settings: mRNA level, 48 h; actives raise or lower the signal
Method in brief: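 HepaRG, 48 h post-plating, switched to serum-free induction medium; chemicals 100 uM top, half-log, 8 pts, 0.5% DMSO, dup; 48 h exposure; RNA → Fluidigm TaqMan qRT-PCR; norm ACTB/GAPDH/POLR2A; bidirectional fit vs DMSO.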

TIMP1, TIMP1 (gene 7076) = experiment: LTEA_HepaRG_TIMP1: Life Technologies and Expression Analysis (LTEA) Assay for TIMP1 using HepaRG (AID 2283534); settings: mRNA level, 48 h; actives raise or lower the signal;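 also: TaqMan qRT-PCR signal normalized to ACTB GAPDH and POLR2A housekeeping genes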
Method in brief: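 Readout is TIMP1 mRNA level measured by qRT-PCR and normalized to three housekeeping genes. Human HepaRG cells were treated for 48 h in duplicate at eight concentrations up to 100 uM (0.5% DMSO); gain or loss fitted against DMSO.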

[3] = read-out: Tumor necrosis factor receptor 1 (TNFRSF1A), TNFRSF1A (gene 7132); experiment: LTEA_HepaRG_TNFRSF1A: Life Technologies and Expression Analysis (LTEA) Assay for Tumor necrosis factor receptor 1 (TNFRSF1A) using HepaRG (AID 2283535); settings: mRNA level, 48 h; actives raise or lower the signal
Method in brief: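 Read-out is TNFRSF1A transcript level by TaqMan qRT-PCR, normalized to three housekeeping genes, scored as gain or loss of signal versus 0.5% DMSO. Human HepaRG cells received test chemicals for 48 h at up to 100 uM (half-log series).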

[4] = read-out: Thyroid Hormone Responsive (THRSP), THRSP (gene 7069); experiment: LTEA_HepaRG_THRSP: Life Technologies and Expression Analysis (LTEA) Assay for Thyroid Hormone Responsive (THRSP) using HepaRG (AID 2283536); settings: mRNA level, 48 h; actives raise or lower the signal
Method in brief: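 Cell model: human HepaRG, approx. 100,000 cells/well, 0.5% DMSO vehicle. Exposure lasts 48 h; phenobarbital 1 mM serves as induction positive control. Gene expression is measured by qRT-PCR against three endogenous control genes.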

[5] = read-out: UDP glucuronosyltransferase (UGT1A1), UGT1A1 (gene 54658); experiment: LTEA_HepaRG_UGT1A1: Life Technologies and Expression Analysis (LTEA) Assay for UDP glucuronosyltransferase (UGT1A1) using HepaRG (AID 2283538); settings: mRNA level, 48 h; actives raise or lower the signal
Method in brief: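 HepaRG, 48 h chemical exposure (top 100 uM, half-log 8-pt, 0.5% DMSO vehicle), duplicate wells; qRT-PCR (TaqMan, Fluidigm array) for UGT1A1 mRNA, housekeeping-normalized; bidirectional curve fit vs DMSO baseline.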

[6] = read-out: UDP glucuronosyltransferase (UGT1A6), UGT1A6 (gene 54578); experiment: LTEA_HepaRG_UGT1A6: Life Technologies and Expression Analysis (LTEA) Assay for UDP glucuronosyltransferase (UGT1A6) using HepaRG (AID 2283539); settings: mRNA level, 48 h; actives raise or lower the signal
Method in brief: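 HepaRG, 48 h post-plating switch to serum-free induction medium; chemical 48 h, 100 uM top, half-log x8, duplicate, 0.5% DMSO. Phenobarbital 1mM induction control. UGT1A6 mRNA by TaqMan qRT-PCR; gain/loss fit vs DMSO.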

[7] = read-out: X-box binding protein 1 (XBP1), XBP1 (gene 7494); experiment: LTEA_HepaRG_XBP1: Life Technologies and Expression Analysis (LTEA) Assay for X-box binding protein 1 (XBP1) using HepaRG (AID 2283540); settings: mRNA level, 48 h; actives raise or lower the signal
Method in brief: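 Transcript levels of XBP1, measured by qRT-PCR and normalised to three housekeeping genes, were fitted bidirectionally relative to 0.5% DMSO controls. Human HepaRG cells received eight-point half-log dilutions from 100 uM for 48 h.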

[8] = LTEA_HepaRG_LDH_cytotoxicity: Cytotoxicity Assessment in the Life Technologies and Expression Analysis (LTEA) Assay (AID 2283563; active = hit-call score of the fitted dose curve at least 0.9, where 1 is the maximum)
Method in brief: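 Cells were thawed and plated for 48 h. Medium was then replaced with serum-free induction medium. Chemicals (8 half-log points, maximum 100 uM, 0.5% DMSO) were added in duplicate for 48 h, after which spent medium was assayed for LDH.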

[9] = ATG_XTT_Cytotoxicity: Cytotoxicity Assessment in the Attagene TRANS-FACTORIAL HepG2 Assay (AID 2283584; active = hit-call score of the fitted dose curve at least 0.9, where 1 is the maximum;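 as to AC50: cells exposed to compound for 24 h before reading; active means loss of viability signal versus DMSO baseline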)
Method in brief: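 Cells: human HepG2, transiently transfected with MRTU reporter constructs. Exposure 24 h. Readout: XTT, cell number. Baseline/neg ctrl DMSO; loss-of-signal scored.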

[10] = Tanguay_ZF_120hpf_MORT_legacy: (Legacy) Oregon State University Tanguay Lab 120 Hour Post-fertilization zebrafish Assay for Mortality (AID 2283633; active = hit-call score of the fitted dose curve at least 0.9, where 1 is the maximum)
Method in brief: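 5D WT zebrafish, chorion removed 4 hpf; 1 embryo/well from 6 hpf; static exposure to 120 hpf, 28C, dark, sealed. Final DMSO 0.64%. Readout: binary mortality, brightfield, 24 + 120 hpf; DMSO as negative control.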

[11] = TOX21_p53_BLA_p2_viability: Viability Assessment in the Tox21 HCT-116 p53 Agonism Beta-lactamase Assay, Phase 2 (AID 2283591; active = hit-call score of the fitted dose curve at least 0.9, where 1 is the maximum;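 also: compound exposure lasted 16 h at 37 °C; actives lower the ATP signal meaning cytotoxicity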)
Method in brief: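 HCT-116 p53-bla cells (4000/well) rested 5 h at 37C, then received compounds in DMSO (217-fold dilution) for 16 h at 37C, 5% CO2. After the CCF4 read, CellTiter-Glo was added; ATP luminescence was read after 30 min at room temperature.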

[12] = TOX21_p53_BLA_p3_viability: Viability Assessment in the Tox21 HCT-116 p53 Agonism Beta-lactamase Assay, Phase 3 (AID 2283593; active = hit-call score of the fitted dose curve at least 0.9, where 1 is the maximum;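 also: cells exposed to compound for 16 h before reading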)
Method in brief: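 HCT-116 cells (4000/well) rested 5 h at 37C, then got DMSO compounds by pin tool (217-fold dilution) for 16 h at 37C, 5% CO2. After the bla read, CellTiter-Glo was added and luminescence read at 30 min, room temperature.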

[13] = molecular target: Cellular tumor antigen p53 (Homo sapiens) (UniProt P04637); experiment: TOX21_p53_BLA_p3_ratio: Tox21 HCT-116 p53 Agonism Beta-lactamase Assay, Ratio, Phase 3 (AID 2283596; active = hit-call score of the fitted dose curve at least 0.9, where 1 is the maximum)
Sequence of Cellular tumor antigen p53 (Homo sapiens) (P04637 whole entry, looked up): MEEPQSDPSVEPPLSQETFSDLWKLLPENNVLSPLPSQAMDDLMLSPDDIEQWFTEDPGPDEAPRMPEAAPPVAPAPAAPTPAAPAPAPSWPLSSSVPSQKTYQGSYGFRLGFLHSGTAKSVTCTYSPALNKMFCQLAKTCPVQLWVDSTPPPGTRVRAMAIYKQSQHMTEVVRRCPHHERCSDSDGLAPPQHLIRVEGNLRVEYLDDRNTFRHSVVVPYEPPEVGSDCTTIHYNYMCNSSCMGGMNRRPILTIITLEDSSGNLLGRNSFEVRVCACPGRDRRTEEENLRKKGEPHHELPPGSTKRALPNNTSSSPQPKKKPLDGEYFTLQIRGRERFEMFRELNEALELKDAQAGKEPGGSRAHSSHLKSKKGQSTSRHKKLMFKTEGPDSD
Method in brief: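 Cells were seeded at 4000/well, rested 5 h at 37C, then dosed with DMSO compound solutions (217-fold dilution) for 16 h. CCF4-AM substrate was loaded for 2 h at room temperature, and the 460/530 nm emission ratio was fitted for gain of signal versus DMSO.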

[14] = TOX21_p53_BLA_p4_viability: Viability Assessment in the Tox21 HCT-116 p53 Agonism Beta-lactamase Assay, Phase 4 (AID 2283597; active = hit-call score of the fitted dose curve at least 0.9, where 1 is the maximum;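 also: hits lower the luminescence signal meaning cytotoxicity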)
Method in brief: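 Readout: ATP luminescence (CellTiter-Glo), measured 30 min after reagent addition at RT. The reagent followed a 2 h CCF4-AM incubation, and the cells had been exposed to compound for 16 h at 37C.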

[15] = molecular target: Cellular tumor antigen p53 (Homo sapiens) (UniProt P04637); experiment: TOX21_p53_BLA_p5_ratio: Tox21 HCT-116 p53 Agonism Beta-lactamase Assay, Ratio, Phase 5 (AID 2283599; active = hit-call score of the fitted dose curve at least 0.9, where 1 is the maximum)
Method in brief: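 HCT-116 cells carrying a p53-inducible beta-lactamase reporter were seeded at 4000 cells/well and dosed after 5 h with compound in DMSO (217-fold dilution). After 16 h at 37C, CCF4-AM substrate was added for 2 h, and the 460/530 nm emission ratio was scored as gain-of-signal versus DMSO.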

[16] = TOX21_p53_BLA_p5_viability: Viability Assessment in the Tox21 HCT-116 p53 Agonism Beta-lactamase Assay, Phase 5 (AID 2283600; active = hit-call score of the fitted dose curve at least 0.9, where 1 is the maximum)
Method in brief: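 Workflow: seed 4000 cells per well, wait 5 h, add compounds (DMSO, 217-fold dilution), incubate 16 h, load CCF4-AM 2 h, add CellTiter-Glo, read luminescence after 30 min.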

[17] = molecular target: Cellular tumor antigen p53 (Homo sapiens) (UniProt P04637); experiment: TOX21_p53_BLA_p4_ratio: Tox21 HCT-116 p53 Agonism Beta-lactamase Assay, Ratio, Phase 4 (AID 2283601; active = hit-call score of the fitted dose curve at least 0.9, where 1 is the maximum)
Method in brief: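 HCT116 cells carrying an inducible beta-lactamase reporter were plated at 4000 cells/well, rested 5 h, then exposed to compounds in DMSO (217-fold dilution) for 16 h at 37C. CCF4-AM substrate was loaded 2 h at room temperature; 460/530 nm emission ratio scored gain-of-signal versus DMSO.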

[18] = read-out: sulfotransferase 2A1 (SULT2A1), SULT2A1 (gene 6822); experiment: LTEA_HepaRG_SULT2A1: Life Technologies and Expression Analysis (LTEA) Assay for sulfotransferase 2A1 (SULT2A1) using HepaRG (AID 2283531); settings: mRNA level, 48 h; actives raise or lower the signal
Method in brief: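 Transcript levels of SULT2A1, quantified by qRT-PCR and normalized to three housekeeping genes, serve as the readout. Human HepaRG cultures receive test chemicals for 48 h at up to 100 uM in half-log steps, with 0.5% DMSO vehicle.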

[19] = molecular target: Cellular tumor antigen p53 (Homo sapiens) (UniProt P04637); experiment: TOX21_p53_BLA_p2_ratio: Tox21 HCT-116 p53 Agonism Beta-lactamase Assay, Ratio, Phase 2 (AID 2283592; active = hit-call score of the fitted dose curve at least 0.9, where 1 is the maximum)
Method in brief: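 Plated HCT116 p53-bla cells (4000/well) received compound after 5 h, then 16 h at 37C/5% CO2. CCF4-AM added, 2 h RT. Ratio of 460 to 530 nm emission taken as the p53 reporter signal.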

Measured: AC50

CN(C)C(=O)Cl
inactive: [1] | [2] | TIMP1, TIMP1 (gene 7076) | [3] | [4] | [5] | [6] | [7] | [8] | [9] | [10]

CCOS(=O)(=O)OCC
not listed: [9] | [18] | [19]
inactive: all other assays above

CCN(CC)c1ccccc1
not listed: [18] | [19]
inactive: all other assays above

Cc1cccc(N)c1
not listed: [9] | [19]
inactive: all other assays above

ClC1=C(Cl)C2(Cl)C3C(Cl)C(Cl)CC3C1(Cl)C2(Cl)Cl (centres undefined)
active: [2] 77 µM | [5] 2.81 µM | [9] 157 µM | [11] 50.8 µM and 46 µM | [19] 61.5 µM and 80.2 µM | [12] 55.6 µM | [13] 86.1 µM | [14] 64.1 µM | [15] 86.4 µM | [16] 46.1 µM | [17] 63.5 µM
inactive: [1] | TIMP1, TIMP1 (gene 7076) | [3] | [4] | [6] | [7] | [8] | [12] | [13] | [14] | [15] | [16] | [17] | [10]

O=[N+]([O-])c1ccccc1
not listed: [9] | [18] | [19]
inactive: all other assays above

O=C(O)C(Cl)Cl
active: [6] 0.312 µM
inactive: [1] | [2] | TIMP1, TIMP1 (gene 7076) | [3] | [4] | [5] | [7] | [8] | [9] | [10]

Cc1ccc([N+](=O)[O-])cc1C
not listed: [11] | [12] | [13] | [14] | [15] | [16] | [17] | [19]
inactive: all other assays above

O=[N+]([O-])c1ccc(Cl)c(Cl)c1
inactive: [1] | [2] | TIMP1, TIMP1 (gene 7076) | [3] | [6] | [7] | [8] | [9] | [10]
active: [4] 10.8 µM | [5] 13.5 µM

CCC1(c2ccccc2)C(=O)N=C(O)NC1=O (centres undefined)
active: [5] 50 µM
not listed: [12] | [15] | [16] | [18] | [19]
inactive: all other assays above

CCCCN(CCCC)N=O
not listed: [18] | [19]
inactive: all other assays above

CCNc1nc(Cl)nc(NC(C)(C)C)n1
inactive: [1] | [2] | TIMP1, TIMP1 (gene 7076) | [3] | [4] | [6] | [7] | [8] | [9] | [10]
active: [5] 6.03 µM

CCCCc1ccccc1
inactive: [1] | [2] | TIMP1, TIMP1 (gene 7076) | [3] | [4] | [5] | [6] | [7] | [8] | [9] | [10]

CCOP(=S)(OCC)SCSCC
inactive: [1] | [2] | TIMP1, TIMP1 (gene 7076) | [3] | [4] | [5] | [6] | [7] | [8] | [9] | [10]

ClC(Cl)c1ccccc1
inactive: [1] | [2] | TIMP1, TIMP1 (gene 7076) | [3] | [4] | [5] | [6] | [7] | [8] | [9] | [10]

CCCCN(CCCC)SN(C)C(=O)Oc1cccc2c1OC(C)(C)C2
inactive: [1] | [2] | TIMP1, TIMP1 (gene 7076) | [3] | [4] | [6] | [7] | [8] | [9] | [10]
active: [5] 10 µM

Cc1ccc(N)cc1N
active: [4] 4.89 µM | [5] 15 µM | [17] 14.7 µM
inactive: [1] | [2] | TIMP1, TIMP1 (gene 7076) | [3] | [6] | [7] | [8] | [12] | [13] | [15] | [16] | [17] | [10]
